These results are taken from PubChem BioAssay (EPA / NIEHS).

Assay [1] is described as follows: APR_HepG2_NuclearSize_24hr: Apredica 24-hour HepG2 Assay for Nuclear Size (AID 2282907). Conditions: high-content imaging, actives raise or lower the signal. In a few lines: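 Read-out: nuclear diameter from Hoechst 33342 (2 ug/mL) imaging of fixed HepG2 cells, 20x, six fields/well. Compounds ran at 0.39–200 uM for 24 hr, 0.5% DMSO final. Gain or loss was fitted bidirectionally relative to the DMSO baseline.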

A short description of assay [2]: APR_HepG2_CellLoss_24hr: Apredica 24-hour HepG2 Assay for Cell Loss (AID 2282908).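 For AC50: fit in both directions so a hit may be cell loss or gain.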 The settings on record: high-content imaging. In a few lines: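 Read-out: Hoechst 33342-stained nuclei counted by automated fluorescence imaging after formaldehyde fixation and Triton permeabilization. Ten concentrations, 0.39 to 200 uM, duplicate wells, 0.5% DMSO final. Gain or loss of signal fitted relative to DMSO baseline.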

The nature of assay [3]: APR_HepG2_MicrotubuleCSK_24hr: Apredica 24-hour HepG2 Assay for Microtubule CSK Stabilty (AID 2282909). The settings on record: HepG2 microtubule cytoskeleton imaging, actives raise or lower the signal. In a few lines:
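Read-out: alpha-tubulin immunofluorescence intensity by automated high-content imaging of fixed HepG2 cells after 24 h compound treatment. Ten concentrations, 0.39 to 200 uM, in duplicate; DMSO 0.5% v/v. Taxol positive control; DMSO-normalized bidirectional curve fitting.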

Assay [4] can be described thus: APR_HepG2_MitoticArrest_24hr: Apredica 24-hour HepG2 Assay for Mitotic Arrest (AID 2282910). The settings on record: high-content imaging, actives raise or lower the signal. The procedure, abridged:
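Treatment lasted 24 hr in the human HepG2 line at 0.39–200 uM, solvent held at 0.5% DMSO. Fixed cells were stained with Hoechst 33342 and anti-phospho-histone H3, imaged at 20x, and analysed by gain- or loss-of-signal fitting against DMSO.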

Assay [5] can be described thus: APR_HepG2_MitoMembPot_24hr: Apredica 24-hour HepG2 Assay for Mitochondrial Membrane Potential (AID 2282911). The settings on record: imaging, actives raise or lower the signal. In a few lines:
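HepG2, 24 hr dosing, 10 concentrations 0.39–200 uM, 0.5% DMSO final. Live-cell MitoTracker Red CMXRos 250 nM 30 min, then 3.7% formaldehyde fix. HCS fluorescence imaging, 20x; bidirectional fit vs DMSO baseline.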

The nature of assay [6]: APR_HepG2_MitoMass_24hr: Apredica 24-hour HepG2 Assay for Mitochondrial Mass (AID 2282912). The settings on record: high-content imaging, actives raise or lower the signal. In a few lines: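 HepG2, 24 hr dosing, 10 concentrations 0.39–200 uM in duplicate, DMSO 0.5% final. MitoTracker Red CMXRos 250 nM, 30 min pre-fix; 3.7% formaldehyde fix. Imaging-based fluorescence intensity; gain/loss fit vs DMSO baseline.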

Assay [7] is described as follows: APR_HepG2_CellCycleArrest_72hr: Apredica 72-hour HepG2 Assay for Cell Cycle Arrest (AID 2282914). The settings on record: high-content imaging, actives raise or lower the signal. In a few lines:
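HepG2, 72 hr exposure, 10-point 0.39–200 uM, duplicate, 0.5% DMSO final. Fix 3.7% formaldehyde 30 min RT, Triton X-100 0.5%, Hoechst 33342 2 ug/mL. ArrayScan 20x, six fields/well; DNA content per nucleus; bidirectional fit vs DMSO.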

The nature of assay [8]: APR_HepG2_CellLoss_72hr: Apredica 72-hour HepG2 Assay for Cell Loss (AID 2282915). Conditions: high-content imaging. In a few lines: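 HepG2 cells were exposed for 72 hr to compounds at 0.39–200 uM (ten concentrations, duplicate) in 0.5% v/v final DMSO. Nuclei were stained with Hoechst 33342 after 3.7% formaldehyde fixation, imaged at 20x, and counted; fits bidirectional versus DMSO.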

Assay [9] is described as follows: APR_HepG2_P-H2AX_72hr: Apredica 72-hour HepG2 Assay for H2AX Phosphorylation (AID 2282916).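 Note: phospho-histone H2A.x immunostain intensity per cell marking DNA damage.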 Conditions: imaging, actives raise or lower the signal. In a few lines:
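Readout: phospho-H2A.x immunofluorescence (FITC secondary) plus Hoechst nuclear stain, high-content imaging at 20x, six fields/well. HepG2, 72 hr compound exposure, 0.39–200 uM, final DMSO 0.5% v/v. Gain or loss fitted relative to DMSO baseline.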

Assay [10] can be described thus: APR_HepG2_MitoMembPot_72hr: Apredica 72-hour HepG2 Assay for Mitochondrial Membrane Potential (AID 2282917). The settings on record: imaging, actives raise or lower the signal. The procedure, abridged: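 HepG2 cells exposed 72 h to compounds at 0.39–200 uM (0.5% v/v DMSO, duplicates); MitoTracker Red CMXRos 250 nM loaded 30 min before 3.7% formaldehyde fixation, imaged by HCS fluorescence. Bidirectional fit versus DMSO.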

The nature of assay [11]: APR_HepG2_MitoticArrest_72hr: Apredica 72-hour HepG2 Assay for Mitotic Arrest (AID 2282918). The settings on record: high-content imaging, actives raise or lower the signal. In a few lines: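 HepG2, 72 hr exposure, 0.39–200 uM in duplicate, 0.5% v/v DMSO final. Formaldehyde-fixed, Triton-permeabilized, anti-phospho-histone H3/FITC plus Hoechst. ArrayScan imaging at 20x; curves fit bidirectionally against DMSO baseline.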

Assay [12] can be described thus: APR_HepG2_MicrotubuleCSK_72hr: Apredica 72-hour HepG2 Assay for Microtubule CSK Stabilty (AID 2282919). Conditions: HepG2 microtubule cytoskeleton, high-content imaging, actives raise or lower the signal. The procedure, abridged: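 Ten-point dosing (0.39–200 uM, 0.5% DMSO) of HepG2 for 72 hr, with taxol as the cytoskeletal positive control. The cells were formaldehyde-fixed and then stained with alpha-tubulin/Cy5 and Hoechst. Imaging at 20x used a −2 um Z offset for tubulin.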

Assay [13] is described as follows: APR_HepG2_P-H2AX_24hr: Apredica 24-hour HepG2 Assay for H2AX Phosphorylation (AID 2282920). Conditions: high-content imaging, actives raise or lower the signal. The procedure, abridged:
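HCS fluorescence imaging of phospho-H2A.x immunostain (with Hoechst 33342 nuclear counterstain) in HepG2 after 24 hr compound exposure; 10 concentrations, 0.39–200 uM, duplicate wells, 0.5% v/v DMSO. Gain or loss of signal fitted relative to DMSO baseline.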

A short description of assay [14]: APR_HepG2_StressKinase_72hr: Apredica 72-hour HepG2 Assay for Stress Kinase (AID 2282921). Conditions: HepG2 stress kinase (phospho-c-Jun) imaging, actives raise or lower the signal. The procedure, abridged:
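Phospho-c-Jun immunofluorescence measured by high-content imaging at 20x, six fields per well; bidirectional curve fitting against DMSO as baseline. Dosing: 0.39–200 uM, 72 h, 0.5% DMSO final.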

A short description of assay [15]: APR_HepG2_StressKinase_24hr: Apredica 24-hour HepG2 Assay for Stress Kinase (AID 2282922). The settings on record: HepG2 stress kinase (phospho-c-Jun) imaging, actives raise or lower the signal. In a few lines:
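After 24 hr compound treatment (up to 200 uM, final DMSO 0.5% v/v), HepG2 cells are fixed and multiplex-labeled; phospho-c-Jun intensity is captured by high-content fluorescence imaging and analyzed relative to DMSO.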

Assay [16] in a line: APR_HepG2_MitoMass_72hr: Apredica 72-hour HepG2 Assay for Mitochondrial Mass (AID 2282924).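 Note: MitoTracker Red CMXRos stain intensity per cell imaged as mitochondrial mass.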 Conditions: high-content imaging, actives raise or lower the signal. The procedure, abridged:
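Steps: treat HepG2 72 hr (0.39–200 uM, duplicate wells); load MitoTracker Red CMXRos, 250 nM, 30 min; fix with 3.7% formaldehyde, permeabilise with 0.5% Triton X-100; capture images, nuclei via Hoechst 33342; fit bidirectionally against DMSO.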

A short description of assay [17]: APR_HepG2_NuclearSize_72hr: Apredica 72-hour HepG2 Assay for Nuclear Size (AID 2282925). Conditions: high-content imaging, actives raise or lower the signal. In a few lines: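 Compounds (0.39–200 uM, final DMSO 0.5%) were applied to HepG2 for 72 hr. Cells were then formaldehyde-fixed, permeabilized and labelled with Hoechst 33342. Nuclear diameter was quantified from six images per well.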

Assay [18] is described as follows: APR_HepG2_p53Act_72hr: Apredica 72-hour HepG2 Assay for p53 Activation (AID 2282923).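 Note: average cellular p53 protein immunofluorescence intensity in HepG2 cells.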 The settings on record: high-content imaging, actives raise or lower the signal. The procedure, abridged:
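Readout: p53 immunofluorescence quantified by automated high-content imaging at 20x, six fields per well, nuclei located via Hoechst. Dosing ran 72 hr over ten concentrations from 0.39 to 200 uM; bidirectional curve fitting against DMSO baseline.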

Assay [19] is described as follows: APR_HepG2_p53Act_24hr: Apredica 24-hour HepG2 Assay for p53 Activation (AID 2282913).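 Note: p53 protein immunofluorescence averaged per cell in HepG2 with Hoechst nuclei.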 The settings on record: high-content imaging, actives raise or lower the signal. In a few lines: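 Read-out: Cy5 immunofluorescence for p53 in fixed, permeabilized HepG2, imaged by HCS with Hoechst-defined nuclei. Dosing was 24 hr at 0.39–200 uM in 0.5% DMSO. Curves were fitted bidirectionally relative to DMSO.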

Calls of active or inactive are those of the source. Rule for the calls: active = hit-call score of the fitted dose curve at least 0.9, where 1 is the maximum; inactive = score below 0.9.

`N#CC(Br)Br`: the molecule was classed as inactive in [1], in [5], in assay [7], in [10], in [12] and in [14]. Also, the result in [15], in assay [16] and in assay [17] was inactive. Moreover, the AC50 in [2] was 115 µM (active); in assay [3], 169 µM (active); in [4] it was 45.4 µM (active); in [6] it was 86.6 µM (active); in assay [8] it was 96.9 µM (active); in assay [9], 96.9 µM (active). For the same molecule, the values for the AC50 in assay [11] and in assay [13] were 73.6 µM (active) and 88.8 µM (active), respectively.

Consider `OCCCBr`, for which the result in assay [1], in assay [2], in assay [3], in [4], in assay [5] and in [6] was inactive. For the same molecule, the result in [7], in assay [8], in [9], in assay [10], in assay [11] and in assay [13] was inactive. Further, the result in assay [14], in [15], in [18] and in assay [16] was inactive.

For the molecule `CCCSC(=O)N(CCC)CCC`, the molecule was called inactive in assay [1], in assay [2], in assay [3], in assay [4], in assay [5] and in assay [6]. The molecule was called inactive in [7], in assay [8], in assay [9], in assay [10], in [11] and in assay [12]. Moreover, the result in assay [13], in [14], in [15], in assay [18] and in [16] was inactive.

In the case of `c1ccc2c(c1)-c1cccc3cccc-2c13`, the result in [1], in assay [3], in assay [5], in [6], in [10] and in assay [13] was inactive. The result in [14], in assay [15], in [18] and in [16] was inactive. Further, the half-maximal activity concentration (AC50) in [2] is 85.7 µM (active); in assay [4], 107 µM (active); in [7] it was 111 µM (active); in assay [8], 106 µM (active); in assay [9], 108 µM (active); in [11] it was 87.1 µM (active).

For the molecule `Nc1cc(Cl)cc(C(=O)O)c1Cl`, the call in [1], in assay [2], in assay [3], in assay [4], in assay [5] and in [6] was inactive. For the same molecule, the outcome in assay [7], in assay [8], in assay [9], in assay [10], in assay [11] and in [12] was inactive. Further, the outcome in [13], in [14], in [15], in assay [18], in [16] and in assay [17] was inactive.

`O=C(N[C@H](c1ccccc1)[C@@H]1CN2CCC1CC2)c1c(Cl)ccc(C(F)(F)F)c1Cl`: the concentration at half-maximal activity (AC50) was 88.8 µM (active) in assay [1]; 120 µM (active) in [2]; 78.7 µM (active) in assay [4]; 30.6 µM (active) in assay [7]; 64 µM (active) in assay [8]; 44 µM (active) in [9]. Also, the values for the AC50 in [11] and in assay [13] were 24 µM (active) and 117 µM (active), respectively. The molecule was called inactive in [3], in assay [5], in assay [6], in assay [10], in assay [14] and in assay [15]. In addition, the molecule was called inactive in assay [18] and in assay [16].

As to `Clc1ccc(C(c2ccc(Cl)cc2)C(Cl)Cl)cc1`, the result in assay [1], in assay [10], in assay [15], in assay [16] and in [17] was inactive. In addition, the AC50 in [2] was 93.7 µM (active); in [3], 156 µM (active); in assay [4], 89.6 µM (active); in assay [5], 63.9 µM (active); in assay [6], 89.1 µM (active); in [19] it was 107 µM (active). Moreover, the AC50 in assay [7] was 90.9 µM (active); in assay [8], 93.8 µM (active); in assay [9] it was 104 µM (active); in [11], 68.3 µM (active); in assay [13], 108 µM (active); in [14], 114 µM (active). For the same molecule, the AC50 in assay [18] is 87.1 µM (active).

What is called AC50 is the concentration giving half of the maximal activity seen.
